# Screening results (PubChem)
# CHX counter = counter-screen hit for Shiga toxin inhibitors, cycloheximide | max response, % | hit rate 12% among 300,000 | cell reporter, cycloheximide protein synthesis inhibition counterscreen; in the data active = max response mostly above about 13%, no sharp cut-off; inactive = mostly below about 14%; also: read at 38.3 µM for the half of the compounds with a filed dose
# Pf growth 96h = inhibits malaria parasite growth, 96 h; Potency, µM (titrated, usually from 28.7 µM), hits mostly inhibitors; hit rate 6.9% among 320,000; AID 504834; P. falciparum luciferase reporter growth, 96 h
#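 Luminescence readout: decreased luciferase signal marks inhibited growth of reporter-expressing P. falciparum in infected red cells (2% hematocrit, 0.05% parasitemia final), exposed to compound two generations (96 h, 37 C, 5% CO2).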
# Pf growth 48h = inhibits P. falciparum growth in the first generation, 48 h; P. falciparum luciferase growth in erythrocytes, 48 h; Potency, µM (highest dose often 28.7 µM), usual class: inhibitors; hit rate 5.9% among 310,000; AID 504832
#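 In quantitative HTS format, infected erythrocytes bearing luciferase-reporter parasites were treated for a single generation at 37 C. Luminescence after adding detection reagent served as the growth measure.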
# Shiga inhibitor = Shiga toxin inhibition | Vero cells, Shiga toxin protein synthesis inhibition reporter | inhibition, % at 38.7 µM | hit rate 9.2% among 290,000; in the data active = inhibition mostly above about 28%, no sharp cut-off; inactive = mostly below about 43%
# NS1 function inh = influenza NS1 inhibition; AID 2326; Potency, µM (series often up to 46.1 µM); hit rate 0.4% among 270,000; calls by dose curve; also: actives are rising curves; nearly all actives have a fitted effect of over 50% in size
#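 Compounds were scored for reversing the slow growth caused by influenza A NS1 in S. cerevisiae, measured by optical density at 600 nm. Assay medium contained 2% galactose at pH 6.0; NS1-free yeast of the same strain were the positive control.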
# Sm TGR block = blocks Schistosoma mansoni thioredoxin glutathione reductase. Q962Y6. purified TGR, DTNB reduction, TNB absorbance 405 nm. Potency, µM (series often up to 114 µM), actives largely listed as inhibitors. hit rate 3% among 360,000. AID 485364; also: nearly all actives have a fitted effect of over 60% in size
#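 Kinetic colorimetric format: TGR-catalysed, NADPH-driven DTNB reduction monitored via TNB absorbance. Enzyme dispensed at 20 nM; compound exposure 15 min at room temperature before reaction start.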
# A number is an active result; – = inactive; ? = inconclusive; · = no result given; [ ] = remark or other dose. Shown are actives, neighbours in structure and some others; about 21% of the full set was active somewhere. Unless noted, calls follow the shape of the dose curve; as a rule, active = well fitted curve in the direction sought with a large enough effect; inconclusive = small, poorly fitted or top-dose-only effect, or another doubt; inactive = no such curve, though single readings can be large; an effect the other way counts as inactive or inconclusive.
SMILES,CHX counter,Pf growth 96h,Pf growth 48h,Shiga inhibitor,NS1 function inh,Sm TGR block
COc1ccc(N2CC(C(=O)Nc3nnc(SCC(=O)NCc4ccco4)s3)CC2=O)cc1 (centres undefined),–,?,–,–,–,28µM
O=[N+]([O-])c1cccc(-c2cc3ccccc3[nH]2)c1,27,–,–,–,–,–
O=C(CCn1cnc2ccccc21)N=Nc1c(O)[nH]c2ccccc12,–,–,–,–,–,–
CCSc1nsc(NC(=O)Nc2cccc(OC)c2)n1,28.9,?,?,·,–,–
CCOCCCn1c(N)c(C(=O)Nc2sc3c(c2C(=O)OC)CCCC3)c2nc3ccccc3nc21,–,?,14.7µM,–,?,–
N#Cc1cn(Cc2cccc(Cl)c2)c2ccccc12,–,–,9.3µM,–,–,–
O=C(Nc1ccccc1)c1ccc(NCCN2C(=O)CCC2=O)c([N+](=O)[O-])c1,–,–,–,–,–,·
O=C(Nc1ncccc1O)c1ccc(Cl)c(S(=O)(=O)N2CCCCC2)c1,·,?,?,·,·,–
COc1cc(OC)c2nc(C)c3c(c2c1)N(c1ccc(O)cc1)CC3,–,13.1µM,?,–,–,–
CC(=O)Oc1c(C)cc(Cl)cc1C(=O)Nc1ccc([N+](=O)[O-])cc1Cl,74,–,?,128,–,–
CCCCC[C@]12Cc3cc(OC)c(OC)cc3C(O1)c1c(cc(C)n(-c3ccccc3)c1=O)O2,–,–[5.75 µM],?,–,–,?
CCOC(=O)c1ccc(NS(=O)(=O)c2cc(Br)cc3c2N(C(C)=O)C(C)C3)cc1 (centres undefined),·,·,·,·,·,–
COc1cccc(NC(=O)c2ccc(NCCCN3CC(C)CC(C)C3)c([N+](=O)[O-])c2)c1 (centres undefined),–,3.7µM,?,–,·,–
CCCc1[nH][nH]c(=O)c1C(c1ccccc1)C(C#N)C#N (centres undefined),–,–,–,–,–,2.5µM
O=C(Cc1ccccc1)c1nnc(-c2ccccc2)o1,14,?,–,–,–,–
Cc1cc(N2CCOCC2)nc2ccc(NC(=O)CCC(=O)N3CCCC(C)C3)cc12 (centres undefined),54.3,?,–,–,–,–
N#Cc1cn(CC(=O)N2CCCC2)c2ccccc12,–,–,–,–,–,–
Cc1cc(O)c(N)c(C)c1Cl,–,?,3.3µM,–,·,–
Cc1cc(C)cc(OCC(=O)Nc2nc(-c3cccnc3)cs2)c1,–,15µM,?,–,–,–
N#CCc1nc2c3c4c(sc3ncn2n1)CCCC4,–,10µM,·,–,–,–
Cc1nnc(SCC(=O)N2CCCC2)n(N)c1=O,–,–,–,–,·,–
O=C(Nc1nnc(-c2ccccc2SCc2ccccc2F)s1)Nc1ccccc1F,–,–,·,–,–,–
CS(=O)(=O)n1nc(C(=O)N2CCOCC2)nc1N,–,–,–,–,–,–
Cc1cc(C(=O)CS(=O)(=O)c2ccc(F)cc2)cc(C)c1OC(=O)N(C)C,43.8,–,–,89.0,·,–
COc1cc(/C=C2\SC(=S)N(NS(=O)(=O)c3ccccc3)C2=O)cc(OC)c1OC,–,–,9.3µM,–,–,–
SMILES,CHX counter,Pf growth 96h,Pf growth 48h,Shiga inhibitor,NS1 function inh,Sm TGR block
Nc1nc(-c2ccc(Oc3ccccc3)cc2)cs1,39,?,–,53,–,–
C=CCn1c(=N)n(CC(=O)c2ccc(Cl)cc2)c2ccccc21,–,–,?,–,–,–
O=C(CSc1nc2c(c(=O)n1-c1ccc(F)cc1)SCC2)NCc1ccco1,–,–,?,–,–,40µM
c1ccc(-c2cc3ccccc3[nH]2)cc1,33,–,–,37,–,–
CCCSCCCNC(=O)c1ccc(C)c(NC(=O)c2nsc3ccccc23)c1,·,·,·,·,·,–
NNC(=O)c1ccc(COc2cccc3cccnc23)cc1,32,–,–[5.75 µM],–,·,–
CCOc1cccc(C2Oc3nc(SC)nnc3-c3ccccc3N2C(C)=O)c1OC (centres undefined),·,·,·,·,·,–
O=C(O)c1cc2nc(-c3cccs3)cc(C(F)(F)F)n2n1,–,–,–,–,·,?
CC(Sc1nnc(-c2cccnc2)n1-c1ccccc1)C(=O)NCc1ccc2c(c1)OCO2 (centres undefined),39.6,·,–,76.4,–,–
CCSc1nsc(NC(=O)Nc2ccccc2F)n1,32.6,?,–,29.9,–,–
O=C(COC(=O)C1CCN(c2ccc(C(F)(F)F)cn2)CC1)NCc1ccc(F)cc1,·,–,–,·,·,–
NCCNc1ncnc2ccc(Cl)cc12,·,·,·,·,–,·
Cc1nonc1C(=O)N1CCCC(Nc2ccc(C(C)C)cc2)C1 (centres undefined),–,?,?,–,–,–
CC(=O)Cc1nsc(NC(=O)c2ccc(Br)o2)n1,–,?,–,–,–,–
COc1cc(OC)cc(C(=O)NCC(=O)N2CCN(c3ccc(O)cc3)CC2)c1,–,?,–,–,–,?
NC(=O)c1oc2ccccc2c1NC(=O)c1ccc(F)cc1,–,–,–,–,–,–
Cc1cc(C)c(C(=O)COC(=O)c2nn(C)c(=O)c3ccccc23)cc1C,·,–,–,·,·,–
CCOc1ccc(CCNC(=O)CS(=O)Cc2nc(-c3ccccc3C)oc2C)cc1OCC (centres undefined),–,?,–,–,–,35.5µM
O=C(CN1C(=O)NC2(CCCC2)C1=O)Nc1cc(C(F)(F)F)ccc1N1CCCCC1,·,?,?,·,·,–
Cn1c(=O)c2ncn(CC(=O)N=Nc3c(O)[nH]c4ccccc34)c2n(C)c1=O,–,–[1.15 µM],11.7µM,–,·,–
COc1ccccc1OCCCn1cc(C=O)c2ccccc21,–,–,–,–,–,–
O=c1[nH]c(Nc2ccccc2)cc2ccccc12,–,–,?,–,–,15.8µM
Cc1ccc(-c2nc(S(=O)(=O)c3ccc(C)cc3)c(SCC(N)=O)o2)cc1,–,–,–,–,–,–
COc1cc(C(=O)O/N=C(\N)c2ccc([N+](=O)[O-])cc2)cc(OC)c1OC,–,–,?,–,–,–
COc1ccccc1-c1cc(C(=O)N2CCc3ccccc3C2)c2ccccc2n1,–,?,?,–,–,–
CC1=C[C@@H](O)CC(C)(C)[C@@H]1/C=C/C(C)=C/C=C/C(C)=C/C=C/C=C(C)/C=C/C=C(C)/C=C/C1=C(C)C[C@H](O)CC1(C)C,·,4.3µM,?,·,·,·
O=C(COC(=O)c1ccccc1)NCc1ccco1,–,–,·,–,?,–[11.4 µM]
Cc1oc(-c2ccccc2Cl)nc1CS(=O)CC(=O)NC1CC1 (centres undefined),–,?,–,–,–,?
COCC(O)CNc1ccccc1 (centres undefined),–,13µM,–,–,–,–
O=C(N/N=C/c1ccc[nH]1)c1ccc(COc2cccc3cccnc23)cc1,34,?,10µM,–,–,–
